PubChem BioAssay AID651551 (Sanford-Burnham Center for Chemical Genomics, 2012)

Assay: GAPDH versus PEG-3 reporter suppression – cell-based, luminescence, counter-screen for PEG-3 promoter inhibitor project, SAR follow-up (AID 651551)
Conditions: HeLa PEG-Prom / GAPDH luciferase reporter, 6 or 24 h, run 1, 6 h; at 99 µM (top of the series)

| SMILES | inhibition % (higher = more inhibition) |
| --- | --- |
| O=C(Nc1nccs1)c1nn(-c2ccccc2)c(=O)c2ccccc12 | 28% |
| COc1ccc(-n2nc(C(=O)NCC(=O)Nc3cccc(OC)c3)c3ccccc3c2=O)cc1 | 31.1% |
| CCCn1nc(C(=O)Nc2nc(-c3ccccn3)cs2)c2ccccc2c1=O | 81.9% |
| Cc1cc(NC(=O)c2ccccc2)n(-c2nc3ccccc3n2C)n1 | 28.6% |
| CCn1cc(C(=O)NCc2ccco2)c(=O)c2cc(S(=O)(=O)N3CCCC3)ccc21 | 37.8% |
| Cc1cc(NC(=O)c2ccccc2C)n(-c2nc3ccccc3[nH]2)n1 | 44.4% |
| O=C(Nc1nc2ccccc2s1)c1nn(-c2ccccc2)c(=O)c2ccccc12 | 27% |
| Cc1nc(NC(=O)c2ccccc2)sc1-c1csc(Nc2ccccc2)n1 | 81.9% |
| Cc1cc(NC(=O)c2ccccc2C(F)(F)F)n(-c2nc3ccccc3[nH]2)n1 | 89.3% |
| CCCn1nc(C(=O)Nc2nc(-c3ccncc3)cs2)c2ccccc2c1=O | 44.4% |
| Cc1cc(NC(=O)c2ccccc2)n(-c2nc3ccccc3[nH]2)n1 | 21.2% |
| Cc1ccc(Cl)cc1Nc1nc(-c2sc(NC(=O)c3ccco3)nc2C)cs1 | 35.5% |
| COc1ccc(-n2nc(C(=O)NCC(=O)Nc3cc(OC)c(OC)c(OC)c3)c3ccccc3c2=O)cc1OC | 29.5% |
| CCn1nc(C(=O)Nc2nc(-c3ccccn3)cs2)c2ccccc2c1=O | 38.3% |
| COc1ccccc1Nc1nc(-c2sc(NC(=O)c3ccco3)nc2C)cs1 | 51% |
| Cc1cc(NC(=O)c2cccc(C)c2C)n(-c2nc3ccccc3[nH]2)n1 | 13.7% |
| COc1ccc(-n2nc(C(=O)NCC(=O)Nc3ccc(OC)c(OC)c3)c3ccccc3c2=O)cc1 | 69.4% |
| COCCCNC(=O)c1ccc(Cn2c(=O)c3ccccc3n(Cc3ccccc3C#N)c2=O)cc1 | 25.3% |
| Cc1nc(NC(=O)c2ccccc2)sc1-c1csc(Nc2ccccc2Cl)n1 | 32% |
| Cc1nc(NC(=O)c2ccccc2)sc1-c1csc(Nc2cccc(Cl)c2C)n1 | 27% |
| CCCn1nc(C(=O)Nc2nc3ccccc3s2)c2ccccc2c1=O | 42.8% |
| O=C(Nc1nc(-c2ccccc2)cs1)c1nn(-c2ccccc2)c(=O)c2ccccc12 | 32.8% |
| COc1ccc(Cl)cc1Nc1nc(-c2sc(NC(=O)c3ccccc3)nc2C)cs1 | 44.4% |
